Compounds with a hit are over-represented: about 15% of the library has one in this group of screens.
DT40 TDP1 no CPT: qHTS for Inhibitors of human tyrosyl-DNA phosphodiesterase 1 (TDP1): qHTS in cells in absence of CPT | DT40 Tdp1-/- hTDP1 cells, no CPT, ATP luminescence, 48 h | Potency, µM (doses to about 46.2 µM), without a hit: at the top dose activity change, negative = growth inhibition, hits mostly inhibitors | 420,000 tested, 15% active | AID 686978, 2013; note: nearly all actives have a fitted effect of over 55% in size
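A cellular qHTS used chicken DT40 cells lacking endogenous Tdp1 but carrying stably transfected human TDP1. Compounds were applied without camptothecin, and cell growth kinetics were judged by ATP-dependent luminescence after ≥48 hr.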
VP16 counter: counter-screen for ROR gamma inhibitors: Gal4-VP16 reporter; Drosophila S2 Gal4-VP16 UAS-luciferase, luminescence, 20 h; Potency, µM (top dose mostly 53.6 µM), for the others: top-dose activity, negative = inhibition, actives largely listed as inhibitors; 310,000 tested, 3.5% active; AID 2546;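 note: Gal4-VP16 expression switched on by copper sulfate through the metallothionein promoter; nearly all actives have a fitted effect of over 50% in size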
12-LOX inh: blocks human arachidonate 12S-lipoxygenase. 580,000 tested, 1.1% active. Potency, µM (highest dose often 108 µM), for inactives: at the highest dose activity change, negative = inhibition, most hits filed as inhibitors. purified 12hLO, xylenol orange hydroperoxide absorbance
Target sequence (P18054 whole entry, looked up): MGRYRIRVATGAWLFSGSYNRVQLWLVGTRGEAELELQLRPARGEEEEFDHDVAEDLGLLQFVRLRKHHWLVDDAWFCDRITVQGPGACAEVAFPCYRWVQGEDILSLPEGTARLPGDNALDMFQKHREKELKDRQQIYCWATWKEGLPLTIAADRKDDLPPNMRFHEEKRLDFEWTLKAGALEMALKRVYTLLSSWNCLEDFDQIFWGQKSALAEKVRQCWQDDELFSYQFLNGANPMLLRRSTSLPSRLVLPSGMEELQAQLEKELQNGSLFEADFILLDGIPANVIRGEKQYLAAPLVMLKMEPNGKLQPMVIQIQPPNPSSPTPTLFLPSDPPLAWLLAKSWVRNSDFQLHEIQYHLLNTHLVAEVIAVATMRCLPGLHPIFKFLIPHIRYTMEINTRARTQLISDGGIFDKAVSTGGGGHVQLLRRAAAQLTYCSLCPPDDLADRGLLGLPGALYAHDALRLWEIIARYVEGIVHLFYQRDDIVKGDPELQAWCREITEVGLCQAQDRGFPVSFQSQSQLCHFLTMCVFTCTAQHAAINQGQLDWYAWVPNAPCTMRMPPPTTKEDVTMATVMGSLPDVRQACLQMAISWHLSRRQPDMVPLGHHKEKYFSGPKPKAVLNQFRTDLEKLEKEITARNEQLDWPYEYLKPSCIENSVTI
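Hydroperoxide product was detected by ferrous iron/xylenol orange as the 573 to 405 nm absorbance ratio. Arachidonic acid at 40 uM (final) was turned over for 30 min at room temperature by 150 nM human 12hLO, pH 7.0 Hepes buffer, after 15 min compound preincubation.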
DT40 TDP1 CPT: growth inhibition of DT40 Tdp1-/-;hTDP1 cells with camptothecin (screen for TDP1 inhibitors); AID 686979; chicken DT40 Tdp1-/-;hTDP1 cells + 20 nM CPT, ATP luminescence, 48 h; Potency, µM (titrated, usually from 46.2 µM), inactives show at the top dose activity change, negative = growth inhibition, most hits filed as inhibitors; 420,000 tested, 12% active; note: nearly all actives have a fitted effect of over 55% in size
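Chicken DT40 Tdp1-/- cells complemented with human TDP1, 400 cells/well, exposed to compounds plus 20 nM camptothecin for at least 48 h at 37 C; viability read as ATP content by CellTiter-Glo luminescence.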
ELG1 DNA repair: blocks ELG1-dependent DNA repair in HEK293T cells; HEK293T ELG1-luciferase reporter, luminescence, 16 h; DNA damage induced by 5-fluorouridine; Potency, µM (top dose mostly 46.1 µM), for inactives: at the top dose activity change, negative = inhibition, hits mostly inhibitors; 330,000 tested, 2.3% active; note: nearly all actives have a fitted effect of over 55% in size
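Overnight (16 hr) co-exposure of 2,000 cells/well to 5-fluorouridine and compound at 37 °C preceded detection. Luciferase was quantified via ONE-Glo luminescence; loss of signal denotes inhibition.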
RORgamma inh: inhibitors of mouse ROR gamma transcriptional activity; Potency, µM (highest dose often 53.6 µM), inactives show top-dose activity change, negative = inhibition, hits mostly inhibitors; 310,000 tested, 5.4% active; Drosophila S2 Gal4-RORgamma UAS-luciferase reporter, 20 h; note: nearly all actives have a fitted effect of over 60% in size
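Luminescence from a UAS-regulated Photinus luciferase reporter in stably transfected Drosophila Schneider cells is measured; decreased signal marks ROR gamma inhibition. Fusion expression is induced by 700 uM copper sulfate for 20 hr.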
The depositor's hits bear a star; ? = inconclusive; / = not tested or not shown; ! = a repeat was not active; [ ] = dose if it differs, or a comment. Calls come from the whole dose curve; as a rule, active = well fitted curve in the direction sought with a large enough effect; inconclusive = small, poorly fitted or top-dose-only effect, or another doubt; inactive = no such curve, though single readings can be large; an effect the other way counts as inactive or inconclusive. % is set by controls: 0 for no effect and ±100 for the full control effect; potency is the fitted concentration of half-maximal effect.

SMILES	DT40 TDP1 no CPT	VP16 counter	12-LOX inh	DT40 TDP1 CPT	ELG1 DNA repair	RORgamma inh
CC(C)Cn1c(-c2ccco2)n[nH]c1=S	-3.6%	?	10µM*	-5.3%	-3.8%	10µM*
O=C(NC1=C(Nc2ccc(Cl)cc2)C(=O)c2ccccc2C1=O)c1ccccc1	16.4µM*	?	-20.2%	23.1µM*	?	14.1µM*
CN1C[C@@H](NC(=O)C2CCCCC2)C[C@H]1c1nc(-c2ccc(Cl)cc2)no1	/	/	-2.5%[176 µM]	/	/	/
CCOc1ccccc1C1CC(=O)NC(C)=C1C(=O)OCc1ccc(C)cc1 (stereo not drawn)	16.4µM*	/	0.0%	?	/	/
COc1ccc(-c2cc(NC=O)c3ncc(-c4cccc(C(C)=O)c4)n3c2)cc1	18.4µM*	/	?	?	/	/
O=c1[nH]c2ccccc2c(=O)c2ccccc12	-25.5%	/	-16.4%	-7.4%	/	/
N/C(=N/O)c1ccccc1N1CCC(Cc2ccccc2)CC1	14.6µM*	6.7%	2.9%	?	14.6µM*	3.6%
Cc1c(C(=O)Nc2nnc(C(C)C)s2)nnn1-c1ccccc1	/	/	-12.8%	/	/	/
Cc1cccc2c(C(=O)NCc3cccs3)cc(-c3cccnc3)nc12	/	/	-0.2%	/	/	/
CN(C)S(=O)(=O)c1cccc(NC(=O)c2cncc(Br)c2)c1	?	?	-18.6%	?	-18.8%	?
CN(c1ccccc1)S(=O)(=O)c1ccc(C(=O)Nc2nnc(C3CC3)o2)cc1	6.6%	1µM*	8.5%	2.3%	10.3µM*	0.316µM*
CN(CC1CCOCC1)S(=O)(=O)c1ccccc1	/	/	11.3%	/	/	/
CN(C)S(=O)(=O)c1cc(NC(=O)CSc2cccc[n+]2[O-])ccc1Cl	4.2%	/	-28.6%	-16.8%	5.7%	/
COc1ccc(C(=O)Nc2ccc3nc4c(c(Nc5ccccc5OC)c3c2)CCCC4)c(OC)c1	3.26µM*	/	-17.7%	3.66µM*	/	/
CCC(=O)N1Cc2ccccc2CC2(CCN(CCc3ccc(C)cc3)CC2)C1	/	/	35.5µM*	/	/	/
O=C(Nc1cccc(-c2ccc(F)cc2)c1)C1CCCN1C(=O)c1ccncc1 (stereo not drawn)	/	/	42.1%	/	/	/
O=C(NCc1cc(C(F)(F)F)ccc1Cl)c1cccc2c1C(=O)c1ccc(N3CCOCC3)cc1S2(=O)=O	20.6µM*	/	?	18.4µM*	?	/
CCOC(=O)C1CCN(C(=O)CCc2c(C)nc3c(-c4ccc(F)cc4)c(C)nn3c2C)CC1	?	0.3%	0.5%	8.2µM*	?	13.3%
Cc1ccc2nsnc2c1S(=O)(=O)Nc1cccc2cccnc12	/	0.631µM*	/	/	/	1.12µM*
Cc1cc(Nc2ccccc2F)n2nc(-c3ccccc3)nc2n1	?	/	0.0%	?	/	/
CCCCCSc1nc2sc3c(c2c(=O)n1-c1ccc(OC)cc1)CCN(C(C)=O)C3	25.9µM*	/	?	?	/	/
COc1ccc(C(=O)N2CCc3onc(-c4ccc(C(F)(F)F)cc4)c3C2)o1	/	/	14.8%	/	/	/
O=C(c1cccs1)c1ccc(-c2cccs2)s1	-11.1%	12.6µM*	4.3%	-10.1%	?	-22.7%
CCN(C(=O)Cn1ncc2c(=O)oc3ccccc3c21)c1ccccc1F	?	/	-11.6%	-26.8%	/	/
Cc1ccccc1OCCCCc1c(C)n[nH]c1C	18.4µM*	12.6µM*	?	?	10.8%	?
SMILES	DT40 TDP1 no CPT	VP16 counter	12-LOX inh	DT40 TDP1 CPT	ELG1 DNA repair	RORgamma inh
CC(C)(C)c1ccc(CC(=O)N2CCC2(C)C(=O)Nc2cnc3ccccc3c2)cc1 (stereo not drawn)	11.6µM*	/	-15.1%	20.6µM*	/	/
CNC(=O)c1ccc(CC2CCN(C(=O)C3CC3)CC2)cc1	/	/	25.4%	/	/	/
c1ccc(SCCN2CCN(c3ccccc3)CC2)cc1	-13.6%	2.0%	12.6µM*	-15.8%	10.3%	-2.2%
Cc1ccnc2c(O)cccc12	0.891µM*	/	/	1.26µM*	/	/
Cc1cc([N+](=O)[O-])nn1CC(=O)N/N=C/c1ccccc1Br	-16.1%	7.6%	19.9%	-23.0%	-3.2%	21.4%
CN1[C@@H]2CC[C@H]1CC(OC(c1ccccc1)c1ccccc1)C2 (stereo partly drawn)	21.1µM*!	-0.3%	/	7.5µM*	/	-9.3%[10 µM]
C=CCNc1nc(Nc2cc(Cl)ccc2OC)nc(OC)n1	-21.0%	-2.8%	28.0%	1.1%	-6.4%	-10.4%
Cc1[nH]c2ccccc2c1/C=N/Nc1nc2ccccc2[nH]1	?	-18.8%	?	?	?	-1.5%
Clc1ccc(-n2ncc3c(NC4CCCC4)ncnc32)cc1	16.4µM*	/	?	16.4µM*	/	/
COC(=O)c1c(-c2ccc(Cl)cc2)noc1N1CCN(c2cc(C)ccc2C)CC1	20.6µM*	/	-10.0%	14.6µM*	/	/
COc1cccc(NC(=O)Cc2nc(-c3ccccc3)sc2-c2ccc(C)cc2)c1	16.4µM*	?	-17.2%	?	29.6%	?
c1cncc(-c2nnc3sc(C4CCCCC4)nn23)c1	?	-0.4%	35.5%	-20.4%	-0.9%	-7.0%
O=C(Cn1ncc2c(=O)oc3ccccc3c21)NC1CC1	-26.2%	0.8%	-19.2%	-0.9%	3.3%	-11.0%
C=CC1(C)CN(Cc2ccco2)S(=O)(=O)c2c(F)cccc2O1 (stereo not drawn)	?	/	-22.7%	18.4µM*	/	/
CC1NC(=S)N(C2CCCCC2)C1=O (stereo not drawn)	-22.5%	-4.7%	-13.6%	6.0%	1.7%	11.2µM*
N/C(=N\OC(=O)c1ccccc1Cl)c1cccc([N+](=O)[O-])c1	?	?	34.6%	-7.4%	?	?
Cn1nc2n(c1=O)CCC(N)CC2 (stereo not drawn)	/	/	3.0%	/	/	/
CCOc1ccc(-n2cc(C(=O)Nc3cccc(C)n3)c3cc(OC)c(OC)cc3c2=O)cc1	25.9µM*	/	?	?	/	/
Oc1ccc(C[C@H]2CNCCN2CCc2cccc3ccccc23)cc1	?	/	0.0%	?	7.8%	/
O=C(Nc1ccccc1)Nc1ccc2c(c1)CCC2	-12.0%	23.9%	-13.0%	-12.5%	?	4.4%
Cn1c(CCNC(=O)c2ccccc2F)nnc1SCC(=O)N1CCc2ccccc21	/	/	11.1%	/	/	/
CC(C)Cc1cc(CN2CCC(CO)(Cc3cccc(C(F)(F)F)c3)CC2)[nH]n1	?	?	-13.8%	?	4.8%	4.47µM*
